High-throughput results from PubChem BioAssay.
This is a sample that favours compounds with a hit; in the whole collection about 2.4% have one here.
D2 PAM-1 – human D2 receptor positive allosteric modulation; AID 624464; P14416; DiscoveRx D2 beta-arrestin cells, luminescence, 90 min; 100% = 57 uM dopamine signal; potentiation, % (test concentration not listed); 0.23% of 360,000 active; in the data active = potentiation above about 50%; inconclusive = mostly about 30% to 49%
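PathHunter beta-arrestin assay in DiscoveRx D2 cells. Compounds were added with an EC20 of dopamine (50 nM final) for 90 min at 37 deg C. Luminescence was read 1 h after detection reagent, with 57 uM dopamine as the EC100 control.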
D2 ag-1 – D2 dopamine receptor (human) agonism | P14416 | HEK293 T-REx D2 cells, calcium flux agonist mode | activation, % at 2 µM | 0.53% of 340,000 active;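 active = activation over 3 SD above normal in the single-dose calcium agonist read, cut at about 30% in these data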; note: 0% is about no effect
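Calcium-flux readout, 1 cycle/sec over 180 s following compound pin transfer, in inducible HEK293 Trex D2 cells (force-coupled); dopamine controls included. Positive calcium responses during this window marked compounds as potential agonists.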
D2 PAM-2 – positive allosteric modulators of human D2 dopamine receptor; HEK293 T-REx D2, calcium flux, EC20 dopamine potentiation; P14416; 0.34% of 340,000 active; potentiation, % at 10 µM;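 active = potentiation over 3 SD above the plate norm, cut at about 30% in these data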; note: 0% is about no effect
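Primary screen. Calcium kinetics in induced HEK293 T-REx D2 cells: compound pre-addition 180 s, EC20 dopamine, 180 s more.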
D2 antag – antagonizes the human D2 dopamine receptor | HEK293 TREx D2 cells, calcium flux, dopamine EC80 | 2% of 340,000 active | inhibition, % at 10 µM; in the data active = inhibition above about 30%; inactive = below that, where a call was filed; note: 0% is about no effect
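Calcium flux kinetic readout in an inducible HEK293 TREx D2 line plated overnight at 30 C. After 180 s compound exposure, an EC80 dopamine challenge follows with another 180 s kinetic read to detect antagonism.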
D2 ag-2 – human D2 receptor agonism in beta-arrestin assay; DiscoveRx PathHunter D2 beta-arrestin, luminescence, 90 min; 100% = 57 uM dopamine signal; P14416; activation, % (concentration not given with the values); 0.084% of 360,000 active; in the data active = activation above about 40%; inconclusive = between about 15% and that limit
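Agonist mode: compounds alone added to overnight-plated D2 PathHunter cells for 90 min at 37 C, with 57 uM final dopamine (EC100) defining full response. Beta-arrestin recruitment detected by chemiluminescent reagent, read after 1 h at ambient temperature.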
D3 ag – confirmation of human D3 dopamine receptor agonists, beta-arrestin; DiscoveRx D3 beta-arrestin cells, luminescence, 90 min; Potency, µM (highest dose often 76.9 µM), without a hit: at the highest dose activation, hits mostly activators; shares compounds with D2 ag-1; 4% of 2,300 active; AID 720506;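 note: potency is the fitted concentration of half-maximal effect; 100% = dopamine control response; nearly all actives have a fitted effect of over 70% in size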
Target sequence (P35462 whole entry, looked up): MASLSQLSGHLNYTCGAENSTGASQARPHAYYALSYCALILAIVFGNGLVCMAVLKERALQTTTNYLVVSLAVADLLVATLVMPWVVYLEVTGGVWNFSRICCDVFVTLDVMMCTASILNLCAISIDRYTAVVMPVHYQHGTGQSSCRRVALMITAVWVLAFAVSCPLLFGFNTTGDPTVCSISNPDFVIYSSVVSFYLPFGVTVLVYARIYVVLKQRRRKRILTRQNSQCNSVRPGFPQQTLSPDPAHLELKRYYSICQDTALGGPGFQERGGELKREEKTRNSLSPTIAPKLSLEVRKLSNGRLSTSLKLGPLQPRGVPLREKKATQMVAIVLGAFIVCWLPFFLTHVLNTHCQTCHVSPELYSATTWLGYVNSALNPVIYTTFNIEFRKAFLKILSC
D2 ag-3 – D2 receptor agonism, beta-arrestin counterscreen; shares compounds with D2 ag-1; DiscoveRx PathHunter D2 beta-arrestin, luminescence, 90 min; response scale: percent relative to full dopamine signal; Potency, µM (doses to about 76.9 µM), inactives show at the top dose activation, actives largely listed as activators; 5.9% of 2,300 active; AID 720507; note: potency is the fitted concentration of half-maximal effect; % of control where 0% means no effect; nearly all actives have a fitted effect of over 70% in size
Active calls of the source: *; ? = inconclusive; . = no result shown; ! = a repeat was not active. Unless noted, calls come from the whole dose curve; as a rule, active = well fitted activation curve with a large enough effect; inconclusive = small, poorly fitted or top-dose-only effect; inactive = flat fitted curve, though single readings scatter.

SMILES | D2 PAM-1 | D2 ag-1 | D2 PAM-2 | D2 antag | D2 ag-2 | D3 ag | D2 ag-3
CC1Cc2nc(SCC(=O)N3CCc4ccccc43)n(C)c(=O)c2S1 (configuration not stated) | 4.2 | 1.6 | -6.5 | 7.5 | 0.5 | . | .
OC(COCc1cccs1)CN1CCN(c2cccc(Cl)c2)CC1 (configuration not stated) | -24.4 | 67.0* | -19.9 | 43.4* | ? | 2.8% | ?
O=C(NCCN1CCN(c2ccccc2)CC1)C1CCN(S(=O)(=O)c2cccs2)CC1 | -5.5 | . | . | . | ? | ? | ?
CC(=O)Nc1ccc(NC(=O)C2CCN(c3c(NC(C)=O)c(C)nn3-c3ccccc3)CC2)cc1 | . | 0.0 | 1.7 | . | . | . | .
COc1ccc(OCC(O)CN2CCN(c3ccc(OC)cc3)CC2)cc1 (configuration not stated) | -39.2 | 2.5 | 8.3 | -6.0 | -4.7 | . | .
COC(=O)c1c(NC(C)=O)sc2c1CCN(Cc1ccccc1)C2 | -9.0 | 38.2* | -21.1 | -23.7 | -0.3 | 7.5% | 11.5%
CCc1ccc(C2(O)CC(C(F)(F)F)=NN2C(=O)Cc2ccc([N+](=O)[O-])cc2)cc1 (configuration not stated) | -12.5 | -0.2 | -4.8 | 32.8* | -3.4 | . | .
CCN(CC)c1ccc2cc(S(=O)(=O)c3ccc(C)cc3)c(=O)oc2c1 | -2.3 | 28.7 | 2.3 | 4.9 | 1.5 | -2.5% | 1.7%
Cc1cccc(N2CCN(CC(O)COCc3cccs3)CC2)c1C (configuration not stated) | -12.2 | 56.1* | -16.0 | 70.5* | 4.0 | 0.316µM* | 12.7%
CC(=O)N1c2ccc(S(=O)(=O)N3CCC(C(=O)Nc4cccc(C)c4)CC3)cc2CC1C (configuration not stated) | -35.5 | -0.6 | 15.3 | -6.3 | -1.5 | . | .
CCOC(=O)N1CCN(Cc2ccc3ccccc3c2)CC1 | -32.2 | 34.1* | -5.8 | 21.3 | 2.2 | -3.3% | 26.2%
CCOc1cc(CNCCc2ccc(S(N)(=O)=O)cc2)ccc1OCc1ccc(Cl)cc1 | 11.8 | 2.0 | -1.7 | 64.9* | 3.7 | ? | ?
O=C(CC1N=C2c3ccccc3N=C(SCc3ccccc3F)N2C1=O)NCc1ccc2c(c1)OCO2 (configuration not stated) | . | 0.4 | . | . | . | . | .
CCOC(=O)c1c(C)n(S(=O)(=O)c2ccc(C)cc2)c2ccc(NS(=O)(=O)c3ccc(C)cc3)cc12 | . | 0.8 | -4.3 | . | . | . | .
COCc1ccc(-c2c(-c3ccccc3OC)sc3cc4c(cc23)OCO4)cc1 | -6.4 | -0.4 | 7.8 | 39.9* | -2.3 | 0.9% | -3.4%
Cc1cccc(C)c1OCC(O)CN1CCc2ccccc2C1 (configuration not stated) | -16.2 | . | . | . | -6.0 | . | .
O=C(CCN1CCN(c2ccccc2)CC1)NNC(=O)Cc1ccccc1Cl | -19.6 | 80.6* | -25.1 | 48.2* | 8.7 | 6.0% | 18.4%
COc1cc(C(=O)OCc2ccccc2C#N)ccc1OCC(=O)N1CCOCC1 | -3.1 | 0.0 | 5.9 | 16.5 | 4.5 | . | .
CCCN1CCC2(CC1)NC(C(=O)O)Cc1c2[nH]c2ccccc12 (configuration not stated) | -0.5 | 0.5 | 20.9 | -7.7 | 1.2 | . | .
O=c1cc(CN2CCN(c3ccccn3)CC2)nc2sccn12 | 2.4 | 54.5* | -17.4 | 12.4 | 7.6 | 10.3% | 21.7%
CC(NCC(O)COc1ccccc1)C1COc2ccccc2O1 (configuration not stated) | -9.7 | 65.3* | -28.0 | 64.1* | ? | 8.4% | 14.8%
Cc1cc2nc(CCN(C(=S)NCC(C)C)C3CCCC3)[nH]c2cc1C | -23.8 | 0.5 | -13.0 | 13.1 | 0.6 | . | .
CCN1CCN(c2ncnc3scc(-c4ccc(C)c(C)c4)c23)CC1 | -1.3 | 8.6 | -0.8 | 7.7 | 12.8 | . | .
O=C(N1CCN(c2ccccc2)CC1)C12CC3CC(CC(C3)C1)C2 | -1.7 | 80.5* | -30.0 | 72.0* | 7.1 | 21.7% | 20.9%
O=C(CN1CCN(C(c2ccccc2)c2ccccc2)CC1)N1CCN(c2ccccc2)CC1 | -32.0 | -0.6 | -14.8 | -10.1 | -6.3 | . | .
SMILES | D2 PAM-1 | D2 ag-1 | D2 PAM-2 | D2 antag | D2 ag-2 | D3 ag | D2 ag-3
N#CC1=C(N)N2C(=C(C#N)C1c1ccc(Br)cc1)Nc1ccccc12 (configuration not stated) | 1.7 | 8.8 | 1.8 | 0.3 | -3.6 | . | .
COc1cccc(OC)c1OCC(O)CN1CCN(c2ccccc2F)CC1 (configuration not stated) | -9.5 | 78.1* | -21.8 | 85.7* | ? | ? | ?
CC1CCC(NC(=O)CCS(=O)(=O)c2ccc3c(c2)NC(=O)CS3)CC1 (configuration not stated) | -4.4 | 0.5 | -0.5 | 3.0 | -2.2 | . | .
Cc1cccc(/C(N)=N/OC(=O)c2ccc3c(c2)OCO3)c1 | 57.0* | 1.3 | 4.9 | -9.2 | ? | . | .
COc1cc(OC)c(OC)cc1CN1CCc2nc(Nc3ccc4c(c3)OCCO4)ncc2C1 | . | . | 5.8 | . | . | . | .
CS(=O)(=O)c1ccccc1C(=O)N1CCN(Cc2ccccc2)CC1 | -1.2 | . | . | . | 4.2 | -19.4% | 26.0%
CCn1c(=O)n(CC)c2cc(N3CCCCC3)c(NC(=O)Nc3ccccc3Cl)cc21 | . | 3.6 | 5.0 | . | . | . | .
O=C(COCc1cc(-c2cccs2)on1)Nc1cccc(Cl)c1Cl | . | 0.8 | -10.6 | . | . | . | .
COc1ccc(NS(=O)(=O)c2cc(C(=O)N3CCC3)ccc2C)cc1 | -3.7 | 25.0 | -11.9 | 28.9 | 9.7 | -2.9% | 9.3%
COc1ccc(C2CC(=O)C=C(O)C2)cc1 (configuration not stated) | -14.5 | 52.6* | -16.0 | -8.8 | -1.2 | -4.5% | -2.6%
COC(=O)NC(=S)Nc1ccc(Oc2ccc(Cl)cc2)c(Cl)c1 | -5.9 | 1.1 | -10.4 | 2.1 | -2.5 | . | .
CCc1ccc(-n2nc(C)c3c(C)cc(=O)n(CC(=O)Nc4cc(Cl)ccc4OC)c32)cc1 | . | 0.2 | 16.3 | . | . | . | .
COC(=O)C1C(O)CCC2CN3CCc4c([nH]c5ccccc45)C3CC21 (configuration not stated) | -7.6 | -1.6 | -23.4 | 49.9* | 2.8 | . | .
O=C(c1ccco1)N1CCN(Cc2cccc3ccccc23)CC1 | 13.9 | 57.6* | -22.7 | 76.0* | 14.3 | ? | ?
O=C(c1cccs1)N1CCN(Cc2cn[nH]c2-c2ccc(F)cc2F)CC1 | 6.7 | 80.3* | -26.4 | 52.9* | ? | ? | ?
COc1ccc(OC)c(Nc2ncc3c(n2)CCN(Cc2cc(OC)c(OC)c(OC)c2)C3)c1 | . | 1.1 | 1.8 | . | . | . | .
CCn1c(SCC(=O)Nc2ccc(C(C)=O)cc2)nc2ccccc21 | -7.4 | -0.1 | 2.0 | 19.0 | 0.8 | . | .
CN(CC(=O)N1CCN(Cc2ccccc2)CC1)C(=O)Cc1cccc2ccccc12 | -14.9 | 36.9* | 0.5 | -15.1 | 0.4 | 0.3% | 6.9%
